# Assay results published in the supplement of paper PMC8728848.
# This is one part of a sample in which the strongest signals are shown more often than they occur.
# B1: Nictaba (Nicotiana tabacum), Q94EW1 (protein)
# chain: MQGQWIAARDLSITWVDNPQYWTWKTVDPNIEVAELRRVAWLDIYGKIETKNLIRKTSYAVYLVFKLTDNPRELERATASLRFVNEVAEGAGIEGTTVFISKKKKLPGELGRFPHLRSDGWLEIKLGEFFNNLGEDGEVEMRLMEINDKTWKSGIIVKGFDIRPN
# B2: CD34 (Homo sapiens), P28906 (protein)
# chain: MGSSHHHHHHSSGLVPRGSHMSTSLATSPTKPYTSSSPILSDIKAEIKCSGIREVKLTQGICLEQNKTSSCAEFKKDRGEGLARVLCGEEQADADAGAQVCSLLLAQSEVRPQCLLLVLANRTEISSKLQLMKKHQSDLKKLGILDFTEQDVASHQSYSQKT
# Experiments:
# Test in all cases: glycan array binding signal (z-score within array); higher = stronger binding
# Conditions in all cases: glycan notation: IUPAC condensed, linker removed
# [1] = target: Man(a1-2)Man(a1-3)[Man(a1-6)]Man(a1-6)[Man(a1-2)Man(a1-3)]Man(b1-4)GlcNAc(b1-4)GlcNAc
# How it was run: (§1)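 Glycan array data came from 3228 arrays in the Consortium for Functional Glycomics database, and only arrays with an available protein sequence were kept. Glycan names were put into IUPAC-condensed notation, and columns mapping to the same glycan were averaged. The binding signal is a within-array Z-score, averaged across arrays of one protein sequence run at different concentrations or buffers and across linkers. A negative Z-score can be read as non-binding.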
# [2] = target: Man(a1-2)Man(a1-6)[Man(a1-3)]Man(a1-6)[Man(a1-2)Man(a1-2)Man(a1-3)]Man(b1-4)GlcNAc(b1-4)GlcNAc
# How it was run: as §1
# [3] = target: Man(a1-3)[Man(a1-6)]Man(a1-6)[Man(a1-2)Man(a1-3)]Man(b1-4)GlcNAc(b1-4)GlcNAc
# How it was run: as §1
# [4] = target: Man(a1-3)[Man(a1-6)]Man(a1-6)[Man(a1-3)]Man(b1-4)GlcNAc(b1-4)GlcNAc
# How it was run: as §1
# [5] = target: Man(a1-3)[Man(a1-6)]Man(b1-4)GlcNAc(b1-4)GlcNAc
# How it was run: as §1
# [6] = target: Neu5Ac(a2-3)Gal(b1-4)GlcNAc(b1-2)Man(a1-3)[GlcNAc(b1-4)][Neu5Ac(a2-3)Gal(b1-4)GlcNAc(b1-2)Man(a1-6)]Man(b1-4)GlcNAc(b1-4)GlcNAc
# How it was run: as §1
# [7] = target: Neu5Ac(a2-3)Gal(b1-4)GlcNAc(b1-3)[Neu5Ac(a2-3)Gal(b1-4)GlcNAc(b1-6)]GalNAc
# How it was run: as §1
# [8] = target: Neu5Ac(a2-3)Gal(b1-4)[Fuc(a1-3)]GlcNAc(b1-6)[Gal(b1-3)]GalNAc
# How it was run: as §1
# [9] = target: Neu5Ac(a2-3)Gal6S(b1-4)GlcNAc
# How it was run: as §1
# [10] = target: Neu5Ac(a2-3)[GalNAc(b1-4)]Gal(b1-4)GlcNAc
# How it was run: as §1
# [11] = target: Neu5Ac(a2-6)Gal(b1-4)GlcNAc
# How it was run: as §1
# [12] = target: Neu5Ac(a2-6)Gal(b1-4)GlcNAc(b1-3)Gal(b1-4)GlcNAc(b1-2)Man(a1-3)[Neu5Ac(a2-6)Gal(b1-4)GlcNAc(b1-3)Gal(b1-4)GlcNAc(b1-2)Man(a1-6)]GalNAc
# How it was run: as §1
# [13] = target: Neu5Ac(a2-6)Gal(b1-4)GlcNAc(b1-6)[Gal(b1-3)GlcNAc(b1-3)]Gal(b1-4)Glc
# How it was run: as §1
# [14] = target: Neu5Ac(a2-8)Neu5Ac(a2-3)[Gal(b1-3)GalNAc(b1-4)]Gal(b1-4)Glc
# How it was run: as §1
# [15] = target: Neu5Ac(a2-8)Neu5Ac(a2-8)Neu5Ac(a2-8)Neu5Ac(a2-3)[GalNAc(b1-4)]Gal(b1-4)Glc
# How it was run: as §1
# [16] = target: Neu5Gc(a2-3)Gal(b1-4)GlcNAc(b1-3)Gal(b1-4)GlcNAc(b1-2)Man(a1-3)[Neu5Gc(a2-3)Gal(b1-4)GlcNAc(b1-3)Gal(b1-4)GlcNAc(b1-2)Man(a1-6)]Man(b1-4)GlcNAc(b1-4)GlcNAc
# How it was run: as §1
# [17] = target: Neu5Gc(a2-3)Gal(b1-4)[Fuc(a1-3)]GlcNAc
# How it was run: as §1
# [18] = target: Neu5Gc(a2-8)Neu5Gc(a2-3)Gal(b1-4)GlcNAc
# How it was run: as §1
# [19] = target: Fuc(a1-2)Gal(b1-4)Fuc(a1-3)]GlcNAc(b1-2)Man(a1-3)[Fuc(a1-2)Gal(b1-4)[Fuc(a1-3)]GlcNAc(b1-2)Man(a1-6)]Man(b1-4)GlcNAc(b1-4)GlcNAc
# How it was run: as §1
# [20] = target: Fuc(a1-2)Gal(b1-4)GlcNAc
# How it was run: as §1
# [21] = target: Fuc(a1-2)Gal(b1-4)[Fuc(a1-3)]GlcNAc(b1-2)[Fuc(a1-2)Gal(b1-4)[Fuc(a1-3)]GlcNAc(b1-4)]Man(a1-3)[Fuc(a1-2)Gal(b1-4)[Fuc(a1-3)]GlcNAc(b1-2)Man(a1-6)]Man(b1-4)GlcNAc(b1-4)GlcNAc
# How it was run: as §1
# [22] = target: Fuc(a1-2)Gal6S(b1-4)Glc
# How it was run: as §1
# [23] = target: Fuc(a1-2)[GalNAc(a1-3)]Gal(b1-3)GlcNAc(b1-3)GalNAc
# How it was run: as §1
# [24] = target: Fuc(a1-2)[GalNAc(b1-3)]Gal
# How it was run: as §1
# [25] = target: Fuc(a1-3)[Gal(b1-4)]GlcNAc(b1-6)GalNAc
# How it was run: as §1
# [26] = target: Fuc(a1-4)GlcNAc
# How it was run: as §1
# [27] = target: Gal(a1-2)Gal
# How it was run: as §1
# [28] = target: Gal(a1-3)Gal
# How it was run: as §1
# [29] = target: Gal(a1-3)Gal(b1-3)GlcNAc
# How it was run: as §1
# [30] = target: Gal(a1-3)Gal(b1-3)GlcNAc(b1-2)Man
# How it was run: as §1
# [31] = target: Gal(a1-3)Gal(b1-4)GlcNAc(b1-2)Man
# How it was run: as §1
# [32] = target: Gal(a1-4)Gal(b1-4)GlcNAc(b1-3)Gal(b1-4)Glc
# How it was run: as §1
# [33] = target: Gal(b1-3)GalNAc(b1-3)Gal
# How it was run: as §1
# [34] = target: Gal(b1-3)GalNAc(b1-4)Gal(b1-4)Glc
# How it was run: as §1
# [35] = target: Gal(b1-3)GlcNAc(b1-3)Gal(b1-4)GlcNAc
# How it was run: as §1
# [36] = target: Gal(b1-4)GlcNAc(b1-2)Man(a1-3)[Gal(b1-4)GlcNAc(b1-2)Man(a1-6)][GlcNAc(b1-4)]Man(b1-4)GlcNAc(b1-4)[Fuc(a1-6)]GlcNAc
# How it was run: as §1
# [37] = target: Gal(b1-4)GlcNAc(b1-2)Man(a1-3)[Man(a1-6)]Man(b1-4)GlcNAc(b1-4)GlcNAc
# How it was run: as §1
# [38] = target: Gal(b1-4)GlcNAc(b1-3)Gal(b1-4)GlcNAc(b1-2)[Gal(b1-4)GlcNAc(b1-3)Gal(b1-4)GlcNAc(b1-6)]Man(a1-6)[Gal(b1-4)GlcNAc(b1-3)Gal(b1-4)GlcNAc(b1-2)Man(a1-3)]Man(b1-4)GlcNAc(b1-4)GlcNAc
# How it was run: as §1
# [39] = target: Gal(b1-4)GlcNAc(b1-3)Gal(b1-4)GlcNAc(b1-3)GalNAc
# How it was run: as §1
# [40] = target: Gal3S(b1-4)Glc
# How it was run: as §1
# [41] = target: Gal6S(b1-4)Glc
# How it was run: as §1
# [42] = target: GalNAc(b1-3)Gal
# How it was run: as §1
# [43] = target: GalNAc(b1-3)Gal(a1-6)Gal(b1-4)Glc
# How it was run: as §1
# [44] = target: GalNAc3S(b1-4)[Fuc(a1-3)]GlcNAc
# How it was run: as §1
# [45] = target: Glc(b1-6)Glc
# How it was run: as §1
# [46] = target: GlcA3S(b1-3)Gal(b1-4)GlcNAc(b1-3)Gal(b1-4)Glc
# How it was run: as §1
# [47] = target: GlcNAc(b1-2)[GlcNAc(b1-4)]Man(a1-3)[GlcNAc(b1-4)][GlcNAc(b1-2)Man(a1-6)]Man(b1-4)GlcNAc(b1-4)GlcNAc
# How it was run: as §1
# [48] = target: GlcNAc(b1-2)[GlcNAc(b1-6)]Man(a1-6)[GlcNAc(b1-4)][GlcNAc(b1-2)Man(a1-3)]Man(b1-4)GlcNAc(b1-4)GlcNAc
# How it was run: as §1
binder,measurement,setting,value
B1,glycan array binding signal (z-score),[1],4.07
same,glycan array binding signal (z-score),[2],4.83
same,glycan array binding signal (z-score),[3],6.51
same,glycan array binding signal (z-score),[4],4.21
same,glycan array binding signal (z-score),[5],3.44
same,glycan array binding signal (z-score),[6],-0.37
same,glycan array binding signal (z-score),[7],-0.389
same,glycan array binding signal (z-score),[8],-0.249
same,glycan array binding signal (z-score),[9],-0.272
same,glycan array binding signal (z-score),[10],-0.269
same,glycan array binding signal (z-score),[11],-0.276
same,glycan array binding signal (z-score),[12],1.27
same,glycan array binding signal (z-score),[13],-0.387
same,glycan array binding signal (z-score),[14],-0.3
same,glycan array binding signal (z-score),[15],-0.244
same,glycan array binding signal (z-score),[16],0.883
same,glycan array binding signal (z-score),[17],-0.366
same,glycan array binding signal (z-score),[18],-0.388
B2,glycan array binding signal (z-score),[19],1.89
same,glycan array binding signal (z-score),[20],0.713
same,glycan array binding signal (z-score),[21],1.72
same,glycan array binding signal (z-score),[22],0.088
same,glycan array binding signal (z-score),[23],1.77
same,glycan array binding signal (z-score),[24],-0.335
same,glycan array binding signal (z-score),[25],-0.245
same,glycan array binding signal (z-score),[26],0.624
same,glycan array binding signal (z-score),[27],-0.315
same,glycan array binding signal (z-score),[28],0.754
same,glycan array binding signal (z-score),[29],0.398
same,glycan array binding signal (z-score),[30],0.084
same,glycan array binding signal (z-score),[31],-1.01
same,glycan array binding signal (z-score),[32],-0.647
same,glycan array binding signal (z-score),[33],-0.13
same,glycan array binding signal (z-score),[34],0.08
same,glycan array binding signal (z-score),[35],-0.549
same,glycan array binding signal (z-score),[36],-0.754
same,glycan array binding signal (z-score),[37],-0.73
same,glycan array binding signal (z-score),[38],2.58
same,glycan array binding signal (z-score),[39],1.97
same,glycan array binding signal (z-score),[40],1.83
same,glycan array binding signal (z-score),[41],-0.308
same,glycan array binding signal (z-score),[42],1.82
same,glycan array binding signal (z-score),[43],-1.07
same,glycan array binding signal (z-score),[44],0.211
same,glycan array binding signal (z-score),[45],-1.19
same,glycan array binding signal (z-score),[46],-0.551
same,glycan array binding signal (z-score),[47],-0.524
same,glycan array binding signal (z-score),[48],-0.731
